Measurements from the supplement of paper PMC6555819.

System: PXR homodimer (NR concentration 270 nM)
Experiment: PBM binding z-score (relative to random genomic background probes); higher = stronger binding; sequences stand for … in GC…GCGATTGACAGCGTAGAATGAAGG
Outline: (§1)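 Each nuclear receptor dimer, without ligand, was incubated for 1 h on custom Agilent 4×180K protein-binding microarrays. Binding was detected with antibodies against each partner (one per run), and scanned fluorescence was regression-normalized. The binding z-scores are referenced to random human genomic background probes.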

Row | Sequence | PBM binding z-score
1 | TAGCCTAGGTCATGGGCCAGTAGACCACGCGAAC | -0.436
2 | ATCGAAAGGTCGAGGTGATTATAGAGAAAGGGAA | 0.0251
3 | CTCGAAAGGTCGGTAGAGGTGAGTATACGGATAA | 0.0204
4 | CCTAGTAGGCCAGGGTCACTCAAGCATTTCGCTT | -0.126
5 | CCTTACGGGTCACTCCAGGCTATAGCATCGGAGT | -0.213
6 | CGAACTAGGTCAAGGTCAGTGAATCTCCGCACGC | 1.03
7 | AGAACGAGGGCACGCTGAGTTCATAGCAGAGTAG | 10.4
8 | GCCACTGGGGCATCAGCAGGTTACCATAACTTAA | -0.589
9 | ACTAGTTGGTCAGCTGAGATCACACACAATTCGG | -0.161
10 | ATTTACGGGTCAACGAGGTTATAGCACGCGTATA | 4.18
11 | TAGCCTAGGTCATTGGGCAAGTATAGTACGCATC | -0.337
12 | TCTCGGAGTACACGAAGGTCAGAGCTTTCCAGAG | 0.814
13 | AGAACGAGGGCACGGTGAGTTGATAGCAGAGTAG | 0.0665
14 | TCAAGCAGGCCAGAGGGTCACTCAAGAGGTACGG | -0.357
15 | CAAACTAGGTCACAGAGGCCAAAGTCCGTGCGTA | 2.61
16 | CGTCAAAGTACAACTAAGGTAACGTAAAGCACGC | 0.247
17 | TCTTGTAGATCAAGCAGGTTAAGAAAGCCTGAGT | 0.388
18 | TCATATAGGTAATACAGGTAAAAGTCGGCATCTA | 0.364
19 | AATACAGGGTCACTAGGCCAGAATAGGTACGAAT | 0.787
20 | CGAACTAGGTCATTGACAGGAGAGTGAATAGTAA | 0.0101

Row | Sequence | PBM binding z-score
21 | ATATGTAGGTTGTCGGGTCATTCAGTTTGCGCAT | 8.53
22 | TAGCCTGGGTCATGGGCCAGTATACCACGCGAAC | -0.609
23 | CGTCCAAGGTCAAGGGTCAGTGAAGAGATGACGG | 1.43
24 | ATCGAAAGATCGACGAGGTGAGTATACACCGTTT | 0.0422
25 | TCTTGTAGATCAAGCAGGTTAAGATAGCCTGAGT | -0.159
26 | GCTACTAGTTGAAAGGGCAACCGAATGATTCTCG | -0.0671
27 | TCCGACAGGTGAAGGTAACTCAGGTACGCAGTCG | -0.308
28 | ATGTGTAGGTTAGCTGGGGTCATTCAGACTAGGC | 5.39
29 | TATACAGGGTCAATGGCCAGAGTACGAATGTCGA | 0.633
30 | CGTCAAAGTTCAATGTAACGTAACAGAAAGCAGC | 4
31 | ATATGTAGGTTACATCCGGGTCGTTCAGGCTATG | 0.721
32 | CCCTACGGGTCACTGACAGGTTATAGCATTTGGA | 0.381
33 | AGTCAAAGTTCATCTAGGTAACGCAAGATATGCT | 6.5
34 | CGTCCAAGATCAATGCTAGGTCAGTGAAAGCATT | 0.467
35 | TAGCCTAGGTCATTCAGGAGCCAGTATAGAAAGC | -0.343
36 | CCTGCTAGGTCAATGTTCAGCTAAAGCAGCTCGC | -0.474
37 | TCCAGTAGGTTAGGGGCATTCAGAATGGCGTCGA | 0.251
38 | TCGCGGAGGACACGAAGGTCAGAGCTTTCCAGAG | 0.425
39 | CGAAGTAGGTCATCCAGGACAGTGAATACATTGA | 1.49

System: RARa:RXR (NR concentration 270 nM, RXRa partner concentration 90 nM)
Experiment: as above
Outline: as §1

Row | Sequence | PBM binding z-score
40 | TAGCCTAGGTCATGGGCCAGTAGACCACGCGAAC | 2.64
41 | ATCGAAAGGTCGAGGTGATTATAGAGAAAGGGAA | 3
42 | CTCGAAAGGTCGGTAGAGGTGAGTATACGGATAA | 2.63
43 | CCTAGTAGGCCAGGGTCACTCAAGCATTTCGCTT | 2.8
44 | CCTTACGGGTCACTCCAGGCTATAGCATCGGAGT | 3.16
45 | CGAACTAGGTCAAGGTCAGTGAATCTCCGCACGC | 3.61
46 | AGAACGAGGGCACGCTGAGTTCATAGCAGAGTAG | 2.94
47 | GCCACTGGGGCATCAGCAGGTTACCATAACTTAA | 0.475
48 | ACTAGTTGGTCAGCTGAGATCACACACAATTCGG | 0.321
49 | ATTTACGGGTCAACGAGGTTATAGCACGCGTATA | 5.97
50 | TAGCCTAGGTCATTGGGCAAGTATAGTACGCATC | 2.38
51 | TCTCGGAGTACACGAAGGTCAGAGCTTTCCAGAG | 2
52 | AGAACGAGGGCACGGTGAGTTGATAGCAGAGTAG | 1.27
53 | TCAAGCAGGCCAGAGGGTCACTCAAGAGGTACGG | 2.52
54 | CAAACTAGGTCACAGAGGCCAAAGTCCGTGCGTA | 3.27
55 | CGTCAAAGTACAACTAAGGTAACGTAAAGCACGC | 2.1
56 | TCTTGTAGATCAAGCAGGTTAAGAAAGCCTGAGT | 0.546
57 | TCATATAGGTAATACAGGTAAAAGTCGGCATCTA | 0.922
58 | AATACAGGGTCACTAGGCCAGAATAGGTACGAAT | 4.21
59 | CGAACTAGGTCATTGACAGGAGAGTGAATAGTAA | 1.99

Row | Sequence | PBM binding z-score
60 | ATATGTAGGTTGTCGGGTCATTCAGTTTGCGCAT | 3.15
61 | TAGCCTGGGTCATGGGCCAGTATACCACGCGAAC | 2.83
62 | CGTCCAAGGTCAAGGGTCAGTGAAGAGATGACGG | 8.23
63 | ATCGAAAGATCGACGAGGTGAGTATACACCGTTT | 0.105
64 | TCTTGTAGATCAAGCAGGTTAAGATAGCCTGAGT | 0.668
65 | GCTACTAGTTGAAAGGGCAACCGAATGATTCTCG | 1.32
66 | TCCGACAGGTGAAGGTAACTCAGGTACGCAGTCG | 0.63
67 | ATGTGTAGGTTAGCTGGGGTCATTCAGACTAGGC | 6.36
68 | TATACAGGGTCAATGGCCAGAGTACGAATGTCGA | 3.75
69 | CGTCAAAGTTCAATGTAACGTAACAGAAAGCAGC | 3.03
70 | ATATGTAGGTTACATCCGGGTCGTTCAGGCTATG | 1.35
71 | CCCTACGGGTCACTGACAGGTTATAGCATTTGGA | 4.28
72 | AGTCAAAGTTCATCTAGGTAACGCAAGATATGCT | 3.76
73 | CGTCCAAGATCAATGCTAGGTCAGTGAAAGCATT | 0.725
74 | TAGCCTAGGTCATTCAGGAGCCAGTATAGAAAGC | 2.19
75 | CCTGCTAGGTCAATGTTCAGCTAAAGCAGCTCGC | 1.54
76 | TCCAGTAGGTTAGGGGCATTCAGAATGGCGTCGA | 0.878
77 | TCGCGGAGGACACGAAGGTCAGAGCTTTCCAGAG | 1.74
78 | CGAAGTAGGTCATCCAGGACAGTGAATACATTGA | 3.08
